Reference: ChEMBL document CHEMBL5606460, “ASAP - DENV-2 NS2B-NS3 protease fluorescence single point” (2024)
Out of some 2,000 compounds screened, about 110 (5.5%) showed an effect of 50% or more. What follows is part of a selection rich in strong results, with near analogues and random picks from the rest.

Target: Genome polyprotein (dengue virus type 2) (UniProt P29990)
[1] = Thailand/16681/1984, Concentration 25.0 uM, Number of replicates 1.0

What does the source list for `COc1ccc(S(=O)(=O)n2nc(OC(=O)c3cccc(-c4ccccc4Cl)c3)cc2N)cc1`?
inhibition (Thailand/16681/1984, Concentration 49.5 uM, Number of replicates 2.0, Standard deviation 1.4490153953002987 %): 18.8%; inhibition (Thailand/16681/1984, Concentration 99.01 uM, Number of replicates 2.0, Standard deviation 0.6098804079928887 %): 22.4%; inhibition (Thailand/16681/1984, Concentration 198.0 uM, Number of replicates 2.0, Standard deviation 5.725656788050292 %): 25.3%

With `COc1ccc(S(=O)(=O)N2CCC(C(=O)Nc3nc4ccccc4s3)CC2)cc1` as the compound, how does the inhibition (Thailand/16681/1984, Concentration 49.5 uM, Number of replicates 2.0, Standard deviation 1.3648800018415175 %) read?
The inhibition was 2.28%.

What about the inhibition (Thailand/16681/1984, Concentration 99.01 uM, Number of replicates 2.0, Standard deviation 0.35874487080545164 %) of the same compound?
The inhibition was 4.97%.

What about the inhibition (Thailand/16681/1984, Concentration 198.0 uM, Number of replicates 2.0, Standard deviation 3.7738315130637563 %) of the same compound?
Its inhibition is 5.55%.

`CCCC[C@H](N)C(=O)N[C@H](C(=O)NCc1ccc(C(N)=O)cc1)c1ccc(OCc2ccccc2)cc1` was tested. Which inhibition (Thailand/16681/1984, Concentration 49.5 uM, Number of replicates 2.0, Standard deviation 0.2650581585371317 %) did it give?
Its inhibition is -6.18%.

And the inhibition (Thailand/16681/1984, Concentration 99.01 uM, Number of replicates 2.0, Standard deviation 5.609533791033077 %)?
Its inhibition is 63.5%.

What about the inhibition (Thailand/16681/1984, Concentration 198.0 uM, Number of replicates 2.0, Standard deviation 0.01804559465842439 %) of the same compound?
Its inhibition is 99.8%.

With `NC(=O)c1ccc(CNC(=O)NCc2ccc(OCc3ccccc3)cc2)cc1` as the compound, how does the inhibition (Thailand/16681/1984, Concentration 49.5 uM, Number of replicates 2.0, Standard deviation 0.6584955649548859 %) read?
The inhibition was -0.275%.

What about the inhibition (Thailand/16681/1984, Concentration 99.01 uM, Number of replicates 2.0, Standard deviation 0.579227797958503 %) of the same compound?
The inhibition was 0.348%.

What about the inhibition (Thailand/16681/1984, Concentration 198.0 uM, Number of replicates 2.0, Standard deviation 0.34476708449941224 %) of the same compound?
The inhibition was -0.309%.

Which results are given for `CCCCCC(=O)N[C@H](C(=O)Nc1ccc(C(N)=O)cc1)c1ccc(OCc2ccccc2)cc1`?
inhibition (Thailand/16681/1984, Concentration 49.5 uM, Number of replicates 2.0, Standard deviation 0.6010644427830669 %): 0.424%; inhibition (Thailand/16681/1984, Concentration 99.01 uM, Number of replicates 2.0, Standard deviation 0.8411278167455505 %): 0.131%; inhibition (Thailand/16681/1984, Concentration 198.0 uM, Number of replicates 2.0, Standard deviation 0.2400633914962311 %): -0.732%

For `CCCC[C@H](N)C(=O)N[C@@H](C(=O)NCc1ccc(C(N)=O)cc1)c1ccc(OCc2ccccc2)cc1`, which inhibition (Thailand/16681/1984, Concentration 49.5 uM, Number of replicates 2.0, Standard deviation 0.45534308736890416 %) is on record?
Its inhibition is -4.77%.

And the inhibition (Thailand/16681/1984, Concentration 99.01 uM, Number of replicates 2.0, Standard deviation 0.9591594337975816 %)?
Its inhibition is 6.09%.

And the inhibition (Thailand/16681/1984, Concentration 198.0 uM, Number of replicates 2.0, Standard deviation 4.328590586700157 %)?
Its inhibition is 82.3%.

Which inhibition (Thailand/16681/1984, Concentration 49.5 uM, Number of replicates 2.0, Standard deviation 3.419970703357444 %) does the source give for `NC(=O)c1ccc(CNC(=O)c2ccc(OCc3ccccc3)cc2)cc1` here?
Its inhibition is -0.579%.

What about the inhibition (Thailand/16681/1984, Concentration 99.01 uM, Number of replicates 2.0, Standard deviation 3.9573061855257445 %) of the same compound?
Its inhibition is -0.365%.

What about the inhibition (Thailand/16681/1984, Concentration 198.0 uM, Number of replicates 2.0, Standard deviation 3.324054675683989 %) of the same compound?
The inhibition was -1.19%.

How did the inhibition (Thailand/16681/1984, Concentration 49.5 uM, Number of replicates 2.0, Standard deviation 1.6752456853530722 %) turn out when `C[C@@H](NCc1ccc(C(N)=O)cc1)c1ccc(OCc2ccccc2)cc1` was run?
Its inhibition is 0.14%.

And the inhibition (Thailand/16681/1984, Concentration 99.01 uM, Number of replicates 2.0, Standard deviation 1.116678580733439 %)?
Its inhibition is 0.358%.

What about the inhibition (Thailand/16681/1984, Concentration 198.0 uM, Number of replicates 2.0, Standard deviation 0.6068608391781741 %) of the same compound?
The inhibition was -0.175%.

`COc1ccccc1C1CCN(C(=O)C2CCN(c3ccc(C=O)cc3)CC2)CC1` was tested. Which inhibition [1] did it give?
Its inhibition is 12.3%.

Which inhibition (Thailand/16681/1984, Concentration 49.5 uM, Number of replicates 2.0, Standard deviation 0.5051399787428742 %) does the source give for `CN(C)Cc1ccc(C(=O)Nc2cc(Cl)cc(C(=O)NC(C)(C)CO)c2)[nH]1` here?
Its inhibition is 0.205%.

And the inhibition (Thailand/16681/1984, Concentration 99.01 uM, Number of replicates 2.0, Standard deviation 1.5521383022614499 %)?
The inhibition was 0.663%.

And the inhibition (Thailand/16681/1984, Concentration 198.0 uM, Number of replicates 2.0, Standard deviation 0.5964116239079592 %)?
The inhibition was 5.64%.

For `CCN(Cc1cc(Br)ccc1F)C(=O)C1CCN(c2ccc(C=O)cc2)CC1`, which inhibition [1] is on record?
The inhibition was 15.9%.

Which results are given for `Cc1cc(N)c2c(Cl)ccc(Cl)c2n1`?
inhibition (Thailand/16681/1984, Concentration 49.95 uM, Number of replicates 2.0, Standard deviation 8.427681720895945 %): -5.26%; inhibition (Thailand/16681/1984, Concentration 99.9 uM, Number of replicates 2.0, Standard deviation 7.565581927359314 %): -3.92%

How did the inhibition (Thailand/16681/1984, Concentration 49.95 uM, Number of replicates 2.0, Standard deviation 0.6589137143756747 %) turn out when `Cc1cc(Cl)c2cccc(N)c2n1` was run?
The inhibition was 13.5%.

And the inhibition (Thailand/16681/1984, Concentration 99.9 uM, Number of replicates 2.0, Standard deviation 0.20071745394997703 %)?
The inhibition was 27.6%.

`Cc1cc(Cl)c2c(N)ccc(C)c2n1` was tested. Which inhibition (Thailand/16681/1984, Concentration 49.95 uM, Number of replicates 2.0, Standard deviation 5.268842944255752 %) did it give?
Its inhibition is 34.7%.

And the inhibition (Thailand/16681/1984, Concentration 99.9 uM, Number of replicates 2.0, Standard deviation 0.5758298004935433 %)?
Its inhibition is 94.7%.

For `Cc1cc(CO)c2cccc(Cc3cccc(NC(=O)c4cnn(Cc5c(C)noc5C)c4)c3)c2n1`, which inhibition (Thailand/16681/1984, Concentration 49.95 uM, Number of replicates 2.0, Standard deviation 1.4870028556253494 %) is on record?
The inhibition was -3.7%.

And the inhibition (Thailand/16681/1984, Concentration 99.9 uM, Number of replicates 2.0, Standard deviation 1.816697484259061 %)?
Its inhibition is -0.8%.

Which results are given for `O=C(Nc1ccc(O)cc1)c1cccc(OCc2c(Cl)cccc2Cl)c1`?
inhibition (Thailand/16681/1984, Concentration 49.5 uM, Number of replicates 2.0, Standard deviation 0.38856258601515087 %): 5.85%; inhibition (Thailand/16681/1984, Concentration 99.01 uM, Number of replicates 2.0, Standard deviation 1.1651546847054868 %): 9.28%; inhibition (Thailand/16681/1984, Concentration 198.0 uM, Number of replicates 2.0, Standard deviation 0.8272279968409002 %): 12.6%

For `O=C(O)c1cccc(NC(=O)c2cccc(OCc3c(Cl)cccc3Cl)c2)c1`, which inhibition (Thailand/16681/1984, Concentration 49.5 uM, Number of replicates 2.0, Standard deviation 0.517131041635451 %) is on record?
The inhibition was 14.9%.

And the inhibition (Thailand/16681/1984, Concentration 99.01 uM, Number of replicates 2.0, Standard deviation 0.3657402361338958 %)?
Its inhibition is 47.1%.

And the inhibition (Thailand/16681/1984, Concentration 198.0 uM, Number of replicates 2.0, Standard deviation 0.23203020217005468 %)?
The inhibition was 92.1%.

`O=C(Nc1cccc(O)c1)c1cccc(OCc2c(Cl)cccc2Cl)c1` was tested. Which inhibition (Thailand/16681/1984, Concentration 49.5 uM, Number of replicates 2.0, Standard deviation 2.2599777431890864 %) did it give?
The inhibition was 6.58%.

And the inhibition (Thailand/16681/1984, Concentration 99.01 uM, Number of replicates 2.0, Standard deviation 0.8121141369648937 %)?
The inhibition was 8.41%.

What about the inhibition (Thailand/16681/1984, Concentration 198.0 uM, Number of replicates 2.0, Standard deviation 0.4931997238761773 %) of the same compound?
Its inhibition is 11.9%.

How did the inhibition (Thailand/16681/1984, Concentration 49.95 uM, Number of replicates 2.0, Standard deviation 0.827370284601473 %) turn out when `Cc1cc(CO)c2cccc(Cc3cccc(NC(=O)[C@@H]4CC(=O)CCN4)c3)c2n1` was run?
Its inhibition is 15.8%.

What about the inhibition (Thailand/16681/1984, Concentration 99.9 uM, Number of replicates 2.0, Standard deviation 0.7401310286309556 %) of the same compound?
Its inhibition is 32.9%.

`NCc1cccc(NC(=O)Cc2ccc(OCc3ccccc3)cc2)c1` was tested. Which inhibition (Thailand/16681/1984, Concentration 49.5 uM, Number of replicates 2.0, Standard deviation 0.3616312555788717 %) did it give?
The inhibition was -3.09%.

What about the inhibition (Thailand/16681/1984, Concentration 99.01 uM, Number of replicates 2.0, Standard deviation 0.27421312838327405 %) of the same compound?
The inhibition was -2.89%.

What about the inhibition (Thailand/16681/1984, Concentration 198.0 uM, Number of replicates 2.0, Standard deviation 0.0354621897496722 %) of the same compound?
The inhibition was -1.31%.

With `NC(=O)c1cccc(NC(=O)[C@@H](NC(=O)OCc2ccccc2)c2ccc(OCc3ccccc3)cc2)c1` as the compound, how does the inhibition (Thailand/16681/1984, Concentration 49.5 uM, Number of replicates 2.0, Standard deviation 9.041969593425012 %) read?
The inhibition was 3.65%.

And the inhibition (Thailand/16681/1984, Concentration 99.01 uM, Number of replicates 2.0, Standard deviation 1.1271011381219709 %)?
Its inhibition is 9.06%.

What about the inhibition (Thailand/16681/1984, Concentration 198.0 uM, Number of replicates 2.0, Standard deviation 1.277025907644923 %) of the same compound?
The inhibition was 16%.

Which results are given for `NCc1cccc(NC(=O)[C@@H](CCC(N)=O)NC(=O)OCc2ccccc2)c1`?
inhibition (Thailand/16681/1984, Concentration 49.5 uM, Number of replicates 2.0, Standard deviation 0.6750820884014238 %): -3.1%; inhibition (Thailand/16681/1984, Concentration 99.01 uM, Number of replicates 2.0, Standard deviation 2.465072002477128 %): -1.7%; inhibition (Thailand/16681/1984, Concentration 198.0 uM, Number of replicates 2.0, Standard deviation 2.5897319885400165 %): -0.981%

What does the source list for `NCc1cccc(NC(=O)[C@@H](NC(=O)OCc2ccccc2)c2ccc(Br)cc2)c1`?
inhibition (Thailand/16681/1984, Concentration 49.5 uM, Number of replicates 2.0, Standard deviation 0.0939294781157427 %): -4.11%; inhibition (Thailand/16681/1984, Concentration 99.01 uM, Number of replicates 2.0, Standard deviation 0.02096957442071617 %): 99.8%; inhibition (Thailand/16681/1984, Concentration 198.0 uM, Number of replicates 2.0, Standard deviation 0.044447729264800756 %): 99.8%
